Results published in PubChem BioAssay (NCI).
This is part of a sample that, as a whole, favours compounds with a hit. Of some 79,000 tested, about 15% had one in any assay. A number with no mark means an inactive call. Activity calls are given as the source filed them. No stated cut-off is given here; in the data, active means growth inhibition above about 70%; inactive means the rest.

How the values were obtained:
[1] = NCI Yeast Anticancer Drug Screen. Data for the rad52 strain (AID 147);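 further: 0% = growth of vehicle-treated control cultures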; conditions: S. cerevisiae rad52 mutant growth inhibition, stronger effect = higher value
Summary of the method: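 The repair-mutant yeast strain was incubated with compounds, then growth was read and inhibition derived relative to vehicle.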

[2] = NCI Yeast Anticancer Drug Screen. Data for the wt1 strain (AID 149);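 further: 0% = growth of vehicle-treated wt1 cultures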; conditions: S. cerevisiae wt1 strain (SPY 50644) growth inhibition, stronger effect = higher value
Summary of the method: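 wt1 strain grown with compound or vehicle; inhibition taken from the growth difference.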

[3] = NCI Yeast Anticancer Drug Screen. Data for the rad50EPP+ strain (AID 151);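 further: 0% = growth of vehicle-treated control cultures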; conditions: S. cerevisiae rad50 mutant strain, stronger effect = higher value
Summary of the method: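 Vehicle-normalised growth inhibition; rad50EPP+ yeast strain, altered in DNA damage repair, compound-treated.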

[4] = NCI Yeast Anticancer Drug Screen. Data for the mgt1 strain (AID 153); conditions: S. cerevisiae mgt1 mutant growth inhibition, stronger effect = higher value
Summary of the method: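 Vehicle-normalized growth inhibition is determined in mgt1 yeast, a strain selected for a defined alteration in DNA repair or cell cycle control.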

[5] = NCI Yeast Anticancer Drug Screen. Data for the rad50 strain (AID 155);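 further: 0% = growth of vehicle-only cultures of the same strain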; conditions: S. cerevisiae rad50 strain growth inhibition, stronger effect = higher value
Summary of the method: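 DNA repair mutant yeast, compound exposure, growth read-out; inhibition is taken relative to vehicle.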

[6] = NCI Yeast Anticancer Drug Screen. Data for the rad14 strain (AID 159);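 further: 0% = growth of vehicle-treated control cultures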; conditions: S. cerevisiae rad14 strain growth inhibition, stronger effect = higher value
Summary of the method: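 DNA repair-defective yeast, compound-exposed; % growth inhibition derived by comparison with vehicle-treated controls.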

[7] = NCI Yeast Anticancer Drug Screen. Data for the sgs1 mgt1 strain (AID 161);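 further: 0% = growth of cultures given vehicle only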; conditions: S. cerevisiae sgs1 mgt1 strain, stronger effect = higher value
Summary of the method: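 Percent growth inhibition was derived by comparing compound-exposed mutant yeast with vehicle-exposed cultures. The strain carries alterations in DNA damage repair.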

[8] = NCI Yeast Anticancer Drug Screen. Data for the CLN2oe strain (AID 163);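 further: 0% = growth of vehicle-only control cultures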; conditions: S. cerevisiae CLN2oe strain, stronger effect = higher value
Summary of the method: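 Compounds are applied to yeast harbouring a defined cell-cycle control change; reduced growth compared with vehicle-treated controls gives the value.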

[9] = NCI Yeast Anticancer Drug Screen. Data for the cln2 rad14 strain (AID 165);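 further: 0% = growth equal to vehicle treated cultures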; conditions: S. cerevisiae cln2 rad14 strain, stronger effect = higher value
Summary of the method: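 Readout is yeast growth inhibition versus vehicle-treated controls, using a strain with cln2 and rad14 alterations exposed to compound.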

[10] = NCI Yeast Anticancer Drug Screen. Data for the bub3 strain (AID 167); conditions: S. cerevisiae bub3 mutant strain, stronger effect = higher value
Summary of the method: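 In this screen, a yeast mutant lacking normal mitotic checkpoint function is challenged with compound. Relative growth versus vehicle gives the inhibition value.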

[11] = NCI Yeast Anticancer Drug Screen. Data for the wt2 strain (AID 169);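 further: 0% = growth of vehicle-treated yeast cultures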; conditions: S. cerevisiae wt2 strain growth inhibition, stronger effect = higher value
Summary of the method: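 Against vehicle-treated controls, the growth of yeast exposed to each compound was compared, and the inhibition was recorded.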

[12] = NCI Yeast Anticancer Drug Screen. Data for the mlh1 strain (AID 171);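 further: 0% = growth of vehicle-treated control cultures of the same strain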; conditions: S. cerevisiae mlh1 strain growth inhibition, stronger effect = higher value
Summary of the method: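 Measured: yeast growth. Reference: vehicle-treated controls. Organism: strain with a defined alteration affecting DNA damage repair or cell cycle control, treated with compound.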

[13] = NCI Yeast Anticancer Drug Screen. Data for the sgs1 strain (AID 173);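 further: 0% = growth of vehicle-only control cultures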; conditions: S. cerevisiae sgs1 mutant, stronger effect = higher value
Summary of the method: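 Each compound was added to cultures of the altered yeast strain. Growth was recorded, and inhibition was derived by comparison with vehicle controls.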

[14] = NCI Yeast Anticancer Drug Screen. Data for the mlh1 rad18 strain (AID 175); conditions: S. cerevisiae mlh1 rad18 strain growth inhibition, stronger effect = higher value
Summary of the method: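 Genetically defined yeast (DNA repair-deficient) exposed to compounds; growth inhibition determined relative to vehicle.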

[15] = NCI Yeast Anticancer Drug Screen. Data for the rad18 strain (AID 177); conditions: S. cerevisiae rad18 mutant growth inhibition, stronger effect = higher value
Summary of the method: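 Vehicle-treated cultures served as the baseline for scoring compound-induced growth inhibition in DNA-repair-mutant yeast.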

[16] = at 5.0 µM (retest, dose inferred, filed as 0.5)
[17] = at 50.0 µM (retest, dose inferred, filed as 5.0)

CCCC(O)C1CC(C(C)C)CCC1C (stereo not given)
growth inhibition ([1]; at 1.2 µM): 0% | growth inhibition ([1]; at 3.7 µM): 1% | growth inhibition ([1]; at 11.0 µM): 2% | growth inhibition ([1]; at 33.0 µM): 7% | growth inhibition ([1]; at 100.0 µM): 43% | growth inhibition ([2]; at 1.2 µM): -1% | growth inhibition ([2]; at 3.7 µM): 0% | growth inhibition ([2]; at 11.0 µM): -1% | growth inhibition ([2]; at 33.0 µM): 3% | growth inhibition ([2]; at 100.0 µM): 75% (active) | growth inhibition ([3]; at 1.2 µM): -3% | growth inhibition ([3]; at 3.7 µM): -2% | growth inhibition ([3]; at 11.0 µM): 7% | growth inhibition ([3]; at 33.0 µM): 47% | growth inhibition ([3]; at 100.0 µM): 98% (active) | growth inhibition ([4]; at 1.2 µM): -2% | growth inhibition ([4]; at 3.7 µM): 0% | growth inhibition ([4]; at 11.0 µM): -1% | growth inhibition ([4]; at 33.0 µM): 5% | growth inhibition ([4]; at 100.0 µM): 96% (active) | growth inhibition ([5]; at 1.2 µM): 0% | growth inhibition ([5]; at 3.7 µM): -46% | growth inhibition [5, 16]: 0% | growth inhibition ([5]; at 11.0 µM): 25% | growth inhibition ([5]; at 33.0 µM): 6% | growth inhibition [5, 17]: 5% | growth inhibition ([5]; at 50.0 µM): 31.4% | growth inhibition ([5]; at 100.0 µM): 64% | growth inhibition ([6]; at 1.2 µM): -1% | growth inhibition ([6]; at 3.7 µM): 0% | growth inhibition ([6]; at 11.0 µM): 4% | growth inhibition ([6]; at 33.0 µM): 17% | growth inhibition ([6]; at 100.0 µM): 99% (active) | growth inhibition [7, 16]: -11% | growth inhibition [7, 17]: 33% | growth inhibition ([7]; at 50.0 µM): 24.8% | growth inhibition ([8]; at 1.2 µM): -3% | growth inhibition ([8]; at 3.7 µM): -3% | growth inhibition ([8]; at 11.0 µM): 5% | growth inhibition ([8]; at 33.0 µM): 4% | growth inhibition ([8]; at 100.0 µM): 12% | growth inhibition [9, 16]: 4% | growth inhibition [9, 17]: 44% | growth inhibition ([9]; at 50.0 µM): 92% (active) | growth inhibition ([10]; at 1.2 µM): -3% | growth inhibition ([10]; at 3.7 µM): -2% | growth inhibition [10, 16]: -2% | growth inhibition ([10]; at 11.0 µM): -3% | growth inhibition ([10]; at 33.0 µM): 1% | growth inhibition [10, 17]: 10% | growth inhibition ([10]; at 50.0 µM): 92.3% (active) | growth inhibition ([10]; at 100.0 µM): 98% (active) | growth inhibition ([11]; at 1.2 µM): -1% | growth inhibition ([11]; at 3.7 µM): 6% | growth inhibition ([11]; at 11.0 µM): 0% | growth inhibition ([11]; at 33.0 µM): 4% | growth inhibition ([11]; at 100.0 µM): 74% (active) | growth inhibition ([12]; at 1.2 µM): -2% | growth inhibition ([12]; at 3.7 µM): 0% | growth inhibition ([12]; at 11.0 µM): 3% | growth inhibition ([12]; at 33.0 µM): 9% | growth inhibition ([12]; at 100.0 µM): 95% (active) | growth inhibition ([13]; at 1.2 µM): -2% | growth inhibition ([13]; at 3.7 µM): -1% | growth inhibition ([13]; at 11.0 µM): 4% | growth inhibition ([13]; at 33.0 µM): 15% | growth inhibition ([13]; at 100.0 µM): 94% (active) | growth inhibition [14, 16]: -1% | growth inhibition [14, 17]: 11% | growth inhibition ([14]; at 50.0 µM): 55.9% | growth inhibition ([15]; at 1.2 µM): 0% | growth inhibition ([15]; at 3.7 µM): 1% | growth inhibition ([15]; at 11.0 µM): 2% | growth inhibition ([15]; at 33.0 µM): 9% | growth inhibition ([15]; at 100.0 µM): 92% (active)
